Rows were chosen to be rich in hits. Some 3.4% of all compounds tested hit in one or more screens of this group.
MITF primary: human MITF inhibition, primary screen; O75030; AlphaScreen MITF homodimerization, bead proximity signal; inhibition, % at 2.6 µM; 0.91% of 650,000 active; in the data active = inhibition above about 50%;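 note: 0% = vehicle wells with protein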
FBW7 activator: human FBW7 E3 ligase activation, primary screen | Q969H0 | AlphaScreen FBW7–phospho-cyclin E peptide binding, activator screen | normalized activity (activation), % at 26.1 µM | 0.13% of 650,000 active | AID 1259310; in the data active = normalized activity above about 1.9%;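 note: purified mutant Fbw7 with reduced substrate affinity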
Target sequence (Q969H0 whole entry, looked up): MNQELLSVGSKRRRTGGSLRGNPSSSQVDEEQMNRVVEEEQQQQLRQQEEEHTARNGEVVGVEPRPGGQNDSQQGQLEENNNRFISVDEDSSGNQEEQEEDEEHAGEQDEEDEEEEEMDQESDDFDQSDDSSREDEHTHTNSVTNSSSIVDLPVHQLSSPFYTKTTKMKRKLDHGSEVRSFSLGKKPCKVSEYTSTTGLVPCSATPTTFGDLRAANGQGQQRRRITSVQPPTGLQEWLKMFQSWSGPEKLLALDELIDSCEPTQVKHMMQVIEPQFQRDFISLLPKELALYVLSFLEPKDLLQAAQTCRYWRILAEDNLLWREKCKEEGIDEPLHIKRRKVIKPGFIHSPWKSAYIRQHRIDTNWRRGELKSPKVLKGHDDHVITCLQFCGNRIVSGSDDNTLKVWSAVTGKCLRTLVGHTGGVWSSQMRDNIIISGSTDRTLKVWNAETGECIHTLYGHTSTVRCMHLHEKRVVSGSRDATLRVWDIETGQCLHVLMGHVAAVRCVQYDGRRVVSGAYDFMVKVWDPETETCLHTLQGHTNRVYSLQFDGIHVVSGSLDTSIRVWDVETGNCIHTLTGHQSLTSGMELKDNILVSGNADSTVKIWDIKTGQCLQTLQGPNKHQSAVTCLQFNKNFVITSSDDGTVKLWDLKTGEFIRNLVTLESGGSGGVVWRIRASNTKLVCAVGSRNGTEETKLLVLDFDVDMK
TEAD-YAP block: TEAD-YAP interaction inhibition; HEK-TIYL cells, TEAD-Gal4/YAP UAS-luciferase luminescence; inhibition, % at 9.12 µM; 1.4% of 640,000 active; in the data active = inhibition above about 32%;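 note: 0% = median of test compound wells and 100% = reference inhibitor wells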
GPR151 ag: human GPR151 activation | PathHunter beta-arrestin GPR151 cells, luminescence | activation, % at 11.2 µM | 1% of 650,000 active; in the data active = activation above about 4.9%;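 note: 0% = median of compound wells and 100% = cells with positive control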
An asterisk follows results filed as active.

SMILES	MITF primary	FBW7 activator	TEAD-YAP block	GPR151 ag
CC(=O)N(/N=C1\Sc2ccccc2C1=O)c1ccccc1I	29	0	76*	-1
Cc1cc(C)n(CCc2nc3c4ccccc4nc(=S)n3[nH]2)n1	7	0	49*	0
O=c1oc2c(Br)cc(Br)c(O)c2s1	8	-1	-11	1
COC(=O)c1ccc(NC(=O)c2ccc(Cl)c(Cl)c2)cc1	-2	0	-36	4
CC(=O)NC1=NN(C(C)=O)C(C)(c2ccc(F)cc2)S1 (configuration not stated)	11	1	37*	0
CCCCCCOc1ccc(NC(=O)c2ccc(C(=O)Nc3ccc(OCCCCCC)cc3)nc2)cc1	6	0	1	0
COc1cc(OC)c(OC)cc1CN1CCN(C2CCCC2)CC1	18	0	-1	-1
N#C/C(=C/c1cccc([N+](=O)[O-])c1)c1ccc(C#N)cc1	12	0	18	-1
N[C@H](Cc1ccccc1)c1nc2ccc(-c3ccncc3)cc2[nH]1	24	-1	17	0
CCOc1cccc(C(=O)Nc2ccc3ccccc3c2)c1	10	0	58*	-4
O=C(Cn1cnc2sc3c(c2c1=O)CCC3)Nc1ccccc1Cl	-1	0	14	-1
NNC(=O)c1n[nH]c2c1CCCC2	5	0	8	0
Cc1c(C(=O)NC2CCCCC2)sc2ncn(CC(=O)N3CCCCC3C)c(=O)c12 (configuration not stated)	22	2.0*	0	0
CC(C)OCc1cc(CN2CCCCC2)c(O)c2ncccc12	104*	-1	86*	-1
CCN(CC)CCn1c2ccccc2c2nc3ccccc3nc21	2	0	76*	-1
CSCC[C@H](NC(=O)Cc1ccc(F)cc1)c1nc2ccccc2[nH]1	9	0	18	2
O=C(Oc1ccccc1NC1=NS(=O)(=O)c2ccccc21)c1ccccc1Cl	13	0	60*	2
CCOc1ccccc1NC(=O)C(=O)N/N=C/c1cccc(OC)c1O	23	-2	79*	2
COC(=O)c1ccc(C2Oc3c(OC)cccc3C3CC(c4cccc(OC)c4)=NN32)cc1 (configuration not stated)	19	0	63*	-3
COc1ccc(Nc2cc(C)nc3nc(C)nn23)c(OC)c1	13	0	8	-1
O=C1N[C@@H](Cc2c[nH]c3ccccc23)C(=O)N2CCN(C(=O)c3ccc4ccccc4c3)C[C@H]12	4	0	5	2
CCc1cc2c(cc3c(=O)n(CC(=O)N4CCC(C)CC4)ncn32)s1	-5	0	7	-1
C/C=C/COC(=O)C1=C(C)NC(=O)NC1c1ccccc1Cl (configuration not stated)	-2	1	47*	1
O=C1CC(c2ccc(F)c(Br)c2)c2cc(Br)c3ccccc3c2N1 (configuration not stated)	-6	0	-5	-1
COc1ccccc1CNC(=O)c1cnn2c(C)c(Cc3ccc(F)cc3)c(C)nc12	8	0	0	1
SMILES	MITF primary	FBW7 activator	TEAD-YAP block	GPR151 ag
COc1ccc(/C=C2\SC(=Nc3ccc(F)cc3)NC2=O)cc1O	22	0	52*	1
NC(=O)c1ccc(-c2csc3ccccc23)s1	11	0	-5	1
CNc1nc(Nc2ccccc2C(F)(F)F)nc(OC(C(F)(F)F)C(F)(F)F)n1	12	0	14	-3
Cc1cc(-c2cccc3cnc(Nc4ccc(-n5cnc(C)n5)cc4)nc23)ccn1	6	1	62*	1
Cc1cccc(N2C(=O)CC(Cc3ccccc3)C2=O)n1 (configuration not stated)	5	0	6	1
O=C(Nc1ccc2nn(-c3ccccc3)nc2c1)C(Cl)(Cl)Cl	-1	0	-11	-2
C=CCn1c(-c2ccc(Cl)cc2)cnc1SCC(=O)Nc1sccc1C(N)=O	1	0	34*	0
COc1ccc(C(=O)Nn2c(SCc3ccc(F)cc3)nc3ccccc3c2=O)cc1	-8	0	52*	3
COc1cc(C(=O)OCC(C)=O)ccc1OCc1c(C)noc1C	9	0	48*	-2
CC1Cc2ccccc2N1C(=O)CNCCCN(C)C (configuration not stated)	9	0	11	0
COc1ccc(CN2CCN(C(=O)CCC3CCCC3)CC2)c(OC)c1	48	0	2	0
Cc1ccccc1-c1cc(C(=O)NCc2ccc(S(N)(=O)=O)cc2)c2ccccc2n1	2	0	3	0
CC(C)[C@@H](CO)Nc1ccc2ncc(-c3ccco3)n2n1	-9	0	53*	0
Oc1ccc(Nc2nccn3c(-c4ccccc4F)cnc23)cc1	10	1	83*	-2
c1coc(-c2nnc(SCc3nc4ccccc4[nH]3)o2)c1	1	0	44*	-2
CN(C)c1ccc2nc3ccc(=[N+](C)C)cc-3sc2c1	-204	19*	32	-1
O=C(Nc1ccc(Cc2ccncc2)cc1)c1ccc(Oc2ccc(C(=O)Nc3ccc(Cc4ccncc4)cc3)cc2)cc1	6	0	62*	0
COc1cc(/C=C2\NC(=O)N(Cc3ccc(Cl)cc3)C2=O)cc(OC)c1O	-12	0	-6	-2
O=C(Nc1ccc(Br)cc1)c1cc(S(=O)(=O)NCc2ccccc2)ccc1F	8	0	2	1
CC(=O)NC(c1ccc(Br)cc1)c1ccc2cccnc2c1O (configuration not stated)	-33	0	83*	-1
C=CCNCCOc1cc(C(C)C)ccc1C	3	0	-6	-1
Cc1nc(NC(=O)CSc2ncccc2-c2nc3ccccc3[nH]2)sc1C	-13	0	73*	1
CCOc1cc(C#N)ccc1OCC(=O)NCc1ccccc1	17	0	-2	-1
O=C(CN1CCN(Cc2ccc(F)cc2Cl)C1=O)NCc1ccc(Cl)cc1	0	0	-1	-1
NC(=O)CSc1nnnn1-c1ccccc1F	4	2.4*	12	-2
COc1cc(C(=O)/C=C/c2cccc(F)c2)ccc1O	8	0	56*	4
c1cncc(Nc2nc(Nc3ccc(N4CCOCC4)cc3)c3ncn(C4CCCCC4)c3n2)c1	9	0	37*	0
O=C(Nc1ccc2c(c1)CN(C(=O)c1ccco1)CC2)c1cccc2ccccc12	3	0	45*	0
COc1cc(Nc2nc3c(NCCc4ccc(O)cc4)ncnc3n2C(C)C)cc(OC)c1OC	7	0	32*	3
